Holding throughout (assay type): functional
In assay [1] the test system is Plasmodium falciparum. The assay can be described thus: GSK_TCMDC: Inhibition of Plasmodium falciparum 3D7 in whole red blood cells, using parasite LDH activity as an index of growth. Test compounds present at 2uM.
The test system of assay [2] is Plasmodium falciparum. The assay can be described thus: GSK_TCMDC: Inhibition of Plasmodium falciparum Dd2 in whole red blood cells, using parasite LDH activity as an index of growth. Test compounds present at 2uM.
In a further assay the test system is HepG2. Briefly: GSK_TCMDC: Percent inhibition of human HepG2 cell line. Test compounds present at 10uM.

For orientation: Inhibition means how much of the control response was suppressed. Turning to `Cn1ccnc1CCC(=O)Nc1ccc(Cl)cc1C(=O)Nc1ccc(Cl)cc1`, the Inhibition stood at 92% with Plasmodium falciparum [1], 3% with Plasmodium falciparum [2] and 28% in the assay on HepG2.
In the same order, the values of `Cc1cc(-c2ccc(CNCc3ccsc3)cc2)ccc1S(=O)(=O)NCCN1CCCC1.O=C(O)C(F)(F)F` are 99%, 49% and 57%.
In the same order, the values of `CCCCNC(=O)[C@H](CC1CCCCC1)NC(=O)c1ccc(O)c(-c2ccc(OC)cc2)c1` are 89%, 12% and 0%.
As to `COc1ccc(-c2ccc(NC(=O)c3cccc(C#N)c3)cc2)cc1CN1CCCC(C(N)=O)C1.O=C(O)C(F)(F)F` (configuration not stated), the Inhibition in the assay on Plasmodium falciparum [1] is 98%; in the assay on Plasmodium falciparum [2], 44%; in the assay with HepG2 it was 12%.
In the same order, the values of `Cn1c2c(c3ccccc31)CN(CCC1(c3ccc(Cl)c(Cl)c3)CN(C(=O)c3ccccc3)CCO1)CC2` (configuration not stated) are 97%, 88% and 10%.
In the same order, the values of `Cl.O=C(C=Cc1cccc(F)c1)NC1CCC(CCN2CCc3ccc(-c4cnccn4)cc3CC2)CC1` (configuration not stated) are 100%, 67% and 51%.
In the same order, the values of `Cc1cc(N[C@@H](CC(C)C)C(=O)NCCOc2ccccc2)nc(NCCc2ccc(F)cc2)n1.O=C(O)C(F)(F)F` are 95%, 54% and 25%.
For the compound `Cl.O=c1cc(NCCCNCc2cc3ccc(Br)cc3s2)[nH]c2ccccc12`, the Inhibition in the assay on Plasmodium falciparum [1] stood at 92%; in the assay on Plasmodium falciparum [2], 8%; in the assay on HepG2, 18%.
The like results for `CCN(CC)CCCOc1ccc(Nc2nccc(-c3c(-c4cccc(NC(=O)c5c(F)cccc5F)c4)nn4ccccc34)n2)cc1F` were, in that order, 100%, 99% and 86%.
The like results for `Cc1cc(N2CCCCC2)nc2ccc(NC(=O)c3cncc(Br)c3)cc12` were, in that order, 100%, 86% and 0%.
In the same order, the values of `O=S(=O)(c1ccccc1Cl)N1CCCCC(c2ccc(C(F)(F)F)cc2)=N1` are 86%, 72% and 22%.
On to `CCCCNC(=O)[C@H](CC1CCCCC1)NC(=O)c1ccc(O)c(-c2cccc(C(F)(F)F)c2)c1`, for which the Inhibition in the assay with Plasmodium falciparum [1] came out at 98%; with Plasmodium falciparum [2], 86%; in the assay on HepG2, 0%.
The like results for `Cc1nc(-c2cccc(NC(C)C(=O)Nc3cc(C(F)(F)F)ccc3N3CCOCC3)c2)cs1` (configuration not stated) were, in that order, 82%, 97% and 3%.
In the same order, the values of `O=C(NC1CCCCC1)N(Cc1ccc(-c2ccc(CNCc3ccc4c(c3)OCO4)cc2)cc1)C1CCN(Cc2ccccc2)CC1.O=C(O)C(F)(F)F` are 100%, 72% and 28%.
Take `CCOc1cc(C(=O)NC2CC(C)(C)NC(C)(C)C2)ccc1-c1nc2cc(Cl)ccc2[nH]1`: the Inhibition in the assay on Plasmodium falciparum [1] stood at 100%; in the assay on Plasmodium falciparum [2], 64%; with HepG2, 46%.
In the same order, the values of `COc1cc2nc(NCCc3ccccc3)nc(NCc3ccc(C#N)cc3)c2cc1OC` are 100%, 100% and 52%.
Turning to `O=c1c(Br)ccccc1Br`, the results for the Inhibition with Plasmodium falciparum [1], with Plasmodium falciparum [2] and with HepG2 were 94%, 41% and 98%, respectively.
With `Cc1cc(N[C@@H](Cc2ccccc2)C(=O)Nc2ccccc2)nc(NCCc2ccc(F)cc2)n1.O=C(O)C(F)(F)F`, the Inhibition in the assay on Plasmodium falciparum [1] is recorded as 96%; in the assay on Plasmodium falciparum [2] it was 81%; in the assay with HepG2, 26%.
In the same order, the values of `Cc1cccc2nc(-c3cccc(-c4cccc(CNCCCN5CCCC5=O)c4)c3)[nH]c12.O=C(O)C(F)(F)F` are 100%, 76% and 9%.
In the same order, the values of `Cc1cccc2nc(-c3cccc(-c4cccc(NC(=O)Cc5ccc[n+]([O-])c5)c4)c3)[nH]c12` are 100%, 99% and 0%.
With `Clc1ccc(CNc2nc(NCCc3c[nH]cn3)nc(N3CCCC4CCCCC43)n2)cc1` (configuration not stated), the results for the Inhibition with Plasmodium falciparum [1], in the assay with Plasmodium falciparum [2] and with HepG2 were 100%, 100% and 10%, respectively.
With `CCCC(C)c1cnc2nc(N)nc(N)c2c1C` (configuration not stated), the results for the Inhibition in the assay on Plasmodium falciparum [1], with Plasmodium falciparum [2] and in the assay with HepG2 were 95%, 1% and 67%, respectively.
The like results for `COc1ccc(Nc2nc(NCc3cccc(NS(C)(=O)=O)c3)cc(-c3ccc(OC)cc3)n2)cc1` were, in that order, 84%, 5% and 0%.
In the same order, the values of `CN1CCC(NCc2ccc(-c3ccc(S(=O)(=O)NCc4ccccc4)c(F)c3)cc2)CC1.O=C(O)C(F)(F)F` are 99%, 89% and 53%.
Regarding `COc1ccc(NC(=O)CCNc2cc(C)nc(NCCc3ccc(F)cc3)n2)cc1.O=C(O)C(F)(F)F`, the Inhibition stood at 98% in the assay on Plasmodium falciparum [1], 3% in the assay on Plasmodium falciparum [2] and 27% with HepG2.
Turning to `N#CCCN1CCN(Cc2cccc(-c3ccc(-c4nc5cc(F)ccc5[nH]4)cc3)c2)CC1.O=C(O)C(F)(F)F`, the Inhibition turned out to be 100% with Plasmodium falciparum [1], 35% with Plasmodium falciparum [2] and 18% in the assay with HepG2.
`Cc1cccc(-n2c(=O)c3c4c(sc3n3c(SCCC(C)C)nnc23)CCCC4)c1`: the Inhibition is given as 90% with Plasmodium falciparum [1], 8% in the assay on Plasmodium falciparum [2] and 0% in the assay on HepG2.
In the same order, the values of `CC(C)CNCc1cccc(-c2cccc(CN(CCCN3CCN(C)CC3)C(=O)CCC3CCCC3)c2)c1.O=C(O)C(F)(F)F` are 100%, 96% and 45%.
As for `O=C(Nc1cc(Cl)ccc1O)c1ccc(Oc2ccc(C(=O)Nc3cc(Cl)ccc3O)cc2)cc1`, the Inhibition with Plasmodium falciparum [1] worked out at 97%; in the assay on Plasmodium falciparum [2] it was 91%; in the assay with HepG2, 32%.
The like results for `Cl.c1ccc2c(NCCCCCCCCCNc3ccnc4ccccc34)ccnc2c1` were, in that order, 100%, 100% and 57%.
The like results for `Cc1cc(N2CCCC2)nc(Nc2ccc(NC(=O)c3ccccc3C)cc2)n1` were, in that order, 100%, 40% and 22%.
The like results for `CC(C)(C)[C@@H](Nc1ccc(C#N)c2ccccc12)C(=O)NC1(Cc2ccc(O)cc2)CCCC1` were, in that order, 90%, 74% and 14%.
For `O=C(Nc1cccc2ccccc12)N1CCC(NS(=O)(=O)c2cccc(C(F)(F)F)c2)CC1`, the figures for the Inhibition in the assay on Plasmodium falciparum [1], in the assay with Plasmodium falciparum [2] and with HepG2 were 95%, 1% and 0%, respectively.
As for `O=C(Nc1ccc(Cn2ncc(N3CCCNCC3)c(Cl)c2=O)cc1)Nc1cc(Cl)cc(Cl)c1.O=C(O)C(F)(F)F`, the results for the Inhibition in the assay with Plasmodium falciparum [1], with Plasmodium falciparum [2] and in the assay with HepG2 were 91%, 17% and 3%, respectively.
In the same order, the values of `COc1ccccc1C(=O)C1CCCN(C(=O)c2ccccc2C(F)(F)F)C1` (configuration not stated) are 91%, 84% and 0%.
As for `Oc1ccc2[nH]c(-c3ccc(F)cc3F)nc2c1CN1CCC(O)(c2ccccc2)CC1`, the figures for the Inhibition in the assay with Plasmodium falciparum [1], in the assay with Plasmodium falciparum [2] and in the assay on HepG2 were 96%, 70% and 16%, respectively.
The like results for `N=C(N)NC(=O)Nc1cc(Cl)c(Cl)c(C(F)(F)F)c1` were, in that order, 100%, 99% and 6%.
In the same order, the values of `CC(C)CN1CCN(CCNc2c3ccccc3nc3ccccc23)CC1` are 97%, 79% and 26%.
For `CCN(CC)CCN(Cc1ccc(-c2ccc(C(F)(F)F)cc2)cc1)C(=O)Cn1c(CCc2cc(F)ccc2F)nc(=O)c2ccccc21.O=C(O)C(O)C(O)C(=O)O`, the Inhibition in the assay on Plasmodium falciparum [1] is 98%; in the assay on Plasmodium falciparum [2], 52%; in the assay with HepG2, 42%.
Regarding `Cc1ccc(-n2nc(-c3ccccc3)c3cc(C(=O)NCCN)sc32)cc1`, the Inhibition in the assay on Plasmodium falciparum [1] is on record as 92%; in the assay on Plasmodium falciparum [2] it was 43%; in the assay with HepG2 it was 28%.
As to `CC1CCC(NC(=O)c2nn(-c3ccc(Cl)cc3)c(=O)c3ccccc23)CC1` (configuration not stated), the Inhibition in the assay with Plasmodium falciparum [1] came to 91%; with Plasmodium falciparum [2], 67%; in the assay on HepG2, 3%.
The like results for `CCOC(=O)c1ccc(NC(=O)Nc2cccc(-c3ccc(-c4nc5cc(C(F)(F)F)ccc5[nH]4)cc3)c2)cc1` were, in that order, 100%, 99% and 62%.
Take `Cc1cc(-c2nc3ccc(N4CCN(C)CC4)cc3[nH]2)nn1Cc1cc(Cl)ccc1OCC(C)C.Cl`: the Inhibition with Plasmodium falciparum [1] is on record as 99%; in the assay on Plasmodium falciparum [2], 67%; with HepG2, 41%.
The like results for `CC(C)NCc1ccc(-c2ccc(NC(=O)c3ccc(Cl)cc3)cc2)cc1.O=C(O)C(F)(F)F` were, in that order, 90%, 8% and 60%.
Regarding `Cc1ccccc1C1CCN(c2ncc(C(=O)NC3CC3)cc2Cl)CC1.O=C(O)C(F)(F)F`, the values for the Inhibition in the assay with Plasmodium falciparum [1], in the assay with Plasmodium falciparum [2] and with HepG2 were 96%, 96% and 22%, respectively.
`NC(=O)c1sc(-n2cnc3ccccc32)cc1OCc1ccccc1[N+](=O)[O-]`: the Inhibition was determined as 99% in the assay on Plasmodium falciparum [1], 46% in the assay with Plasmodium falciparum [2] and 10% with HepG2.
The like results for `C[C@@H](Oc1cc(-n2cnc3ccc(NC(=O)NC(C)(C)C)cc32)sc1C(N)=O)c1ccccc1Cl` were, in that order, 95%, 97% and 28%.
In the same order, the values of `COc1ccc(CNC2Cc3ccccc3C2)cc1-c1cccc(S(=O)(=O)NCCN2CCCC2)c1.O=C(O)C(F)(F)F` are 98%, 61% and 48%.
In the same order, the values of `O=C(/C=C/c1ccc(Cl)cc1)NCCCCCN1CCCC(C(=O)Nc2ccc(Cl)c(Cl)c2)C1` (configuration not stated) are 96%, 3% and 27%.
